Results filed as inconclusive are left out. Activity calls are given as the source filed them. How the source made its calls, unless noted: active means hit-call score of the fitted dose curve at least 0.9, where 1 is the maximum; inactive means score below 0.9.
Columns and labels:
[1] = ATG_PXRE_CIS: Attagene CIS-FACTORIAL HepG2 Assay for human Pregnane X Receptor Element (PXRE) (AID 2282957); conditions: HepG2 Attagene CIS-FACTORIAL PXRE reporter, mRNA; actives raise or lower the signal
How it was run: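 Read-out: fluorescence of reporter-specific RT-PCR products resolved by capillary electrophoresis, fitted bidirectionally relative to DMSO. Human HepG2 liver cells carried transfected cis-promoter reporter units and were exposed to chemicals for 24 h.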

[2] = ATG_PPRE_CIS: Attagene CIS-FACTORIAL HepG2 Assay for human Peroxisome Proliferator-activated Response Element (PPRE) (AID 2282958); conditions: HepG2 PPRE cis-element reporter, Attagene transcription factor profiling; actives raise or lower the signal
How it was run: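 HepG2 cells transiently transfected with multiplexed cis-element reporter units measure endogenous transcription factor activity. After 24 h compound exposure, reporter mRNA is quantified by RT-PCR, 6-FAM labeling, HpaI digestion and capillary electrophoresis; bidirectional fits are made against DMSO baseline.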

[3] = ATG_RORE_CIS: Attagene CIS-FACTORIAL HepG2 Assay for human RAR-related Orphan Receptor Element (RORE) (AID 2282959); conditions: HepG2 Attagene cis-factorial RORE reporter, mRNA; actives raise or lower the signal
How it was run: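 HepG2 cells transiently transfected with multiple cis-element reporter transcription units, exposed to chemical for 24 h. Reporter mRNA quantified by RT-PCR, 6-FAM primer-extension labeling, HpaI digestion and capillary electrophoresis; bidirectional fit versus DMSO baseline.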

[4] = ATG_Sox_CIS: Attagene CIS-FACTORIAL HepG2 Assay for human SRY-box transcription factor (SOX) (AID 2282960); conditions: HepG2 Attagene cis-factorial SOX reporter, mRNA; actives raise or lower the signal
How it was run: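 HepG2 cells transiently transfected with cis-element-driven multiple reporter transcription units, dosed 24 h; reporter mRNA measured by RT-PCR, FAM labelling, HpaI digestion and capillary electrophoresis. Bidirectional fit versus DMSO baseline.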

[5] = biological target: Transcription factor Sp1 (Homo sapiens) (UniProt P08047); experiment: ATG_Sp1_CIS: Attagene CIS-FACTORIAL HepG2 Assay for human Specificity Protein 1 (Sp1) (AID 2282961); conditions: HepG2 Sp1 cis-reporter transcription, actives raise or lower the signal
How it was run: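 HepG2 cells transiently transfected with multiple reporter transcription units driven by cis-regulatory elements; Sp1-responsive reporter mRNA measured 24 h after dosing by RT-PCR and capillary electrophoresis fluorescence, fitted bidirectionally against DMSO baseline.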

[6] = ATG_SREBP_CIS: Attagene CIS-FACTORIAL HepG2 Assay for human Sterol Regulatory Element Binding (SREBP) (AID 2282962); conditions: HepG2 Attagene cis-factorial SREBP reporter, mRNA; actives raise or lower the signal
How it was run: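 Endogenous factor activity is measured in HepG2 through multiplexed reporter units under cis-element control. Following a 24 h incubation, reporter transcripts are reverse-transcribed, PCR-amplified and sized by capillary electrophoresis; activity is fitted in both directions relative to DMSO.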

[7] = biological target: Signal transducer and activator of transcription 3 (Homo sapiens) (UniProt P40763); experiment: ATG_STAT3_CIS: Attagene CIS-FACTORIAL HepG2 Assay for human Signal Transducer and Activator of Transcription 3 (STAT3) (AID 2282963); conditions: HepG2, Attagene cis-factorial STAT3 reporter transcription; actives raise or lower the signal
How it was run: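 Readout: fluorescent reporter mRNA fragments resolved by capillary electrophoresis. Setup: HepG2 transfected with MRTUs reporting endogenous transcription-factor activity, dosed 24 h. Gain or loss of signal fitted bidirectionally against DMSO control.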

[8] = ATG_TA_CIS: Attagene CIS-FACTORIAL HepG2 Assay for human TA Basal Promoter (AID 2282964); conditions: HepG2 Attagene CIS-factorial TA basal promoter reporter; actives raise or lower the signal
How it was run: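 HepG2 cells transiently transfected with multiplexed cis-promoter reporter units, dosed 24 h. Reporter mRNA measured by RT-PCR, 6-FAM labelling, HpaI digestion and capillary electrophoresis; bidirectional fit versus DMSO baseline, serving as background control.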

[9] = ATG_TCF_b_cat_CIS: Attagene CIS-FACTORIAL HepG2 Assay for human T-Cell-Factor with beta-catenin (TCF/b-cat) (AID 2282965); conditions: HepG2 TCF/beta-catenin cis-reporter transcription, actives raise or lower the signal
How it was run: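 HepG2, transient MRTU transfection, cis-element-driven reporters (endogenous TFs). 24 h compound exposure. Readout: reporter mRNA by RT-PCR + 6-FAM primer extension, HpaI digest, capillary electrophoresis. Gain/loss fit vs DMSO baseline.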

[10] = ATG_TAL_CIS: Attagene CIS-FACTORIAL HepG2 Assay for human TAL Basal Promoter (AID 2282966); conditions: HepG2 Attagene cis-factorial TAL promoter reporter; actives raise or lower the signal;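 further: background control endpoint measuring basal TAL promoter reporter mRNA not a specific factor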
How it was run: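 HepG2, transient MRTU transfection, 24 h compound exposure; RNA → oligo(dT) RT → PCR → 6-FAM primer extension → HpaI digest → CE fluorescence. Bidirectional curve fit vs DMSO. Background-control readout.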

[11] = ATG_TGFb_CIS: Attagene CIS-FACTORIAL HepG2 Assay for human Transforming Growth Factor (TGF) (AID 2282967); conditions: HepG2 Attagene CIS TGFb reporter, mRNA transcription; actives raise or lower the signal
How it was run: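 HepG2 cells transiently transfected with cis-promoter-driven multiplexed reporter units; 24 h compound exposure. Reporter mRNA measured by RT-PCR, 6-FAM labeling, HpaI digestion and capillary electrophoresis; bidirectional fit versus DMSO baseline.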

[12] = biological target: Estrogen receptor (Homo sapiens) (UniProt P03372); experiment: ATG_ERa_TRANS: Attagene TRANS-FACTORIAL HepG2 Assay for human Estrogen Receptor alpha (ERa) (AID 2282970; active means hit-call score of the fitted dose curve at least 0.9, where 1 is the maximum); conditions: HepG2 Attagene TRANS ERa GAL4 reporter, mRNA
How it was run: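 Reporter mRNA induction after 24 hours, detected by fluorescent RT-PCR and capillary electrophoresis, gives the read-out. Cells are HepG2 transiently transfected with GAL4-UAS reporter transcription units responding to chimeric NR-Gal4. Activity is taken as gain of signal over DMSO baseline.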

[13] = biological target: X-box-binding protein 1 (Homo sapiens) (UniProt P17861); experiment: ATG_Xbp1_CIS: Attagene CIS-FACTORIAL HepG2 Assay for human X-box Binding Protein 1 (XBP1) (AID 2282972); conditions: HepG2 XBP1 cis-element reporter, Attagene multiplex; actives raise or lower the signal
How it was run: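 Multiplexed cis-reporter readout in transfected HepG2 liver cells. Exposure lasted 24 hours. Activity in either direction was fitted against DMSO as negative control and baseline.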

[14] = ATG_M_19_TRANS: Attagene TRANS-FACTORIAL HepG2 Assay for M19 Transcription Factor (Internal Marker) (AID 2282974; active means hit-call score of the fitted dose curve at least 0.9, where 1 is the maximum); conditions: HepG2 Attagene TRANS-FACTORIAL M19 internal marker reporter
How it was run: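 HepG2 cells transiently transfected with multiple GAL4-UAS reporter transcription units were exposed to chemicals for 24 h. Reporter mRNA was read by RT-PCR, 6-FAM primer extension, HpaI digestion and capillary electrophoresis; gain of signal fitted relative to DMSO.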

[15] = ATG_VDRE_CIS: Attagene CIS-FACTORIAL HepG2 Assay for human Vitamin D Receptor Element (VDRE) (AID 2282968); conditions: HepG2 VDRE cis-reporter transcription, actives raise or lower the signal
How it was run: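 Transient MRTU transfection of HepG2, 24 h compound exposure. Readout: reporter transcripts via RT-PCR and capillary electrophoresis, fluorescence. Bidirectional fit vs DMSO.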

[16] = ATG_GAL4_TRANS: Attagene TRANS-FACTORIAL HepG2 Assay for GAL4 (Internal Marker) (AID 2282976; active means hit-call score of the fitted dose curve at least 0.9, where 1 is the maximum); conditions: HepG2 Attagene TRANS GAL4 internal marker reporter
How it was run: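 RT-PCR/capillary electrophoresis readout of reporter mRNA. HepG2, transient MRTU transfection (GAL4-UAS reporters), 24 h compound exposure. Background-control endpoint, positive direction vs DMSO baseline.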

[17] = biological target: Steroid hormone receptor ERR1 (Homo sapiens) (UniProt P11474); experiment: ATG_ERRa_TRANS: Attagene TRANS-FACTORIAL HepG2 Assay for human Estrogen-Related Receptor alpha (ERRa) (AID 2282971; active means hit-call score of the fitted dose curve at least 0.9, where 1 is the maximum); conditions: HepG2 Attagene TRANS reporter, ERRa transactivation
How it was run: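 Transfected HepG2, 24 h dosing, ERRa-Gal4 chimera driving GAL4-UAS reporter. Readout: reporter mRNA via RT-PCR plus capillary electrophoresis (fluorescence). Positive direction vs DMSO control.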

[18] = biological target: Paired box protein Pax-6 (Homo sapiens) (UniProt P26367); experiment: ATG_Pax6_CIS: Attagene CIS-FACTORIAL HepG2 Assay for human Paired Box 6 (PAX6) (AID 2282956); conditions: HepG2 CIS-FACTORIAL PAX6 reporter transcription, RNA readout; actives raise or lower the signal
How it was run: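 Fluorescent RT-PCR products separated by capillary electrophoresis report PAX6-linked promoter mRNA in HepG2 cells 24 h post-dose. Curves fitted bidirectionally, DMSO as negative control.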

Measured: AC50

Sequence of Estrogen receptor (Homo sapiens) (P03372 whole entry, looked up, the tested form may be a part): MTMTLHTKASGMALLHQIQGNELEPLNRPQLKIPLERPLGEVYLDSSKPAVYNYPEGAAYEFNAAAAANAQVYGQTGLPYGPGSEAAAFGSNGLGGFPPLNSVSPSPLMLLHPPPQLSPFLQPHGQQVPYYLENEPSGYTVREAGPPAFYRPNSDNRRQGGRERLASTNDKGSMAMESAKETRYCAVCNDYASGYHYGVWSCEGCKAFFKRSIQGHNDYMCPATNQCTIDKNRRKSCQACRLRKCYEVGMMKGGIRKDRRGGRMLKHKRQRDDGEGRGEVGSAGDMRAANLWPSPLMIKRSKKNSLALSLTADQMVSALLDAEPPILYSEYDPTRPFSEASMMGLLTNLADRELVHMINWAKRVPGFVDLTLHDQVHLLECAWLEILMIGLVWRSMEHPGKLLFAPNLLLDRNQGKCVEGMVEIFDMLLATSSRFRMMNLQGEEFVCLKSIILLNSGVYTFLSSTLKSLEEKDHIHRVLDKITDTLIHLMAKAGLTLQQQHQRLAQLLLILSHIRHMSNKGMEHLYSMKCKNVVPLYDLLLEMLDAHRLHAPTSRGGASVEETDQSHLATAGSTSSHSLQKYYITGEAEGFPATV
Sequence of Transcription factor Sp1 (Homo sapiens) (P08047 whole entry, looked up): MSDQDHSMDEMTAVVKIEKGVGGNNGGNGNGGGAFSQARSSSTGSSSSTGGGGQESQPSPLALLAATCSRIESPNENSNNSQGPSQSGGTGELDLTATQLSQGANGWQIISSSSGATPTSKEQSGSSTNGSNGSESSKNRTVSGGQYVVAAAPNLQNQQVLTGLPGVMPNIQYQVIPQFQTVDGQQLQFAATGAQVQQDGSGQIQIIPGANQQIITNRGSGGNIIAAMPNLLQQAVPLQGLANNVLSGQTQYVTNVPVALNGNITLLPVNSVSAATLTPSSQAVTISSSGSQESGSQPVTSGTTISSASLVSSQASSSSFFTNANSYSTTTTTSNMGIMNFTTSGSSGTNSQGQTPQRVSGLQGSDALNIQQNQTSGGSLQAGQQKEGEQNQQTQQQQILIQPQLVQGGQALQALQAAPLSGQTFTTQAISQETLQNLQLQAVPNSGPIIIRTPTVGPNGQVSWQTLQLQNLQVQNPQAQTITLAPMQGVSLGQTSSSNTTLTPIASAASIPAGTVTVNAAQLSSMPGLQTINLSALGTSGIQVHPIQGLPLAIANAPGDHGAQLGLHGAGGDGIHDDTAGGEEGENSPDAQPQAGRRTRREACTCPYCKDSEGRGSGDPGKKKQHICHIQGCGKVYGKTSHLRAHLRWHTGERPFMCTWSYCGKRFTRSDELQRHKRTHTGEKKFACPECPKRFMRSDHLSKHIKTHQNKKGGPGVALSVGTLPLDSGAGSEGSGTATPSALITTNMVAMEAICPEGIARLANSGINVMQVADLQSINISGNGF
Sequence of Signal transducer and activator of transcription 3 (Homo sapiens) (P40763 whole entry, looked up, the tested form may be a part): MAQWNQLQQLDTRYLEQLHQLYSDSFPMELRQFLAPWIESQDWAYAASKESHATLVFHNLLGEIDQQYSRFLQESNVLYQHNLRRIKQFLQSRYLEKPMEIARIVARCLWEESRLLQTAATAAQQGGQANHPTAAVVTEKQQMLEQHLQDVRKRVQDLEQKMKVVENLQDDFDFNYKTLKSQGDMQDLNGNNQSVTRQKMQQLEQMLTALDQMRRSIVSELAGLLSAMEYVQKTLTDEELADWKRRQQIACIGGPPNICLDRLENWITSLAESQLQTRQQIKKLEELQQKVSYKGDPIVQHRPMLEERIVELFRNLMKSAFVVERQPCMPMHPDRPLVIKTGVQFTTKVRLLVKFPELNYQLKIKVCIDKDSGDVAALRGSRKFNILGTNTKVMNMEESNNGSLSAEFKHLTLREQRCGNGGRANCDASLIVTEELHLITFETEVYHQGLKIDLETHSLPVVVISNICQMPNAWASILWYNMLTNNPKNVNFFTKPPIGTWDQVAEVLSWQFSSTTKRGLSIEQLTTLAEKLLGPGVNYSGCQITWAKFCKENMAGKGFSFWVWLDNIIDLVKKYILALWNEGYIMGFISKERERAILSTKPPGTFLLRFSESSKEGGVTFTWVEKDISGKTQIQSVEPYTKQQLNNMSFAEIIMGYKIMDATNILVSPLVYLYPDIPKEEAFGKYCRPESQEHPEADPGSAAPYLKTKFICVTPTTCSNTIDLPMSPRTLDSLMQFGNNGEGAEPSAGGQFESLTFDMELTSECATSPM
Sequence of X-box-binding protein 1 (Homo sapiens) (P17861 whole entry, looked up): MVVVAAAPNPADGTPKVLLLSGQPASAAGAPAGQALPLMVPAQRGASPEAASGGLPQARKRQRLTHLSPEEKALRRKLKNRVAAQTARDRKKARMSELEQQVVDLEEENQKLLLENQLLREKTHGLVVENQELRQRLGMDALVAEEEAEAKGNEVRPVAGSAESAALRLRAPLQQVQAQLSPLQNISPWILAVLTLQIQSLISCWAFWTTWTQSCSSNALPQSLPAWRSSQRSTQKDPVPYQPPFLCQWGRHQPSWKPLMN
Sequence of Paired box protein Pax-6 (Homo sapiens) (P26367 whole entry, looked up): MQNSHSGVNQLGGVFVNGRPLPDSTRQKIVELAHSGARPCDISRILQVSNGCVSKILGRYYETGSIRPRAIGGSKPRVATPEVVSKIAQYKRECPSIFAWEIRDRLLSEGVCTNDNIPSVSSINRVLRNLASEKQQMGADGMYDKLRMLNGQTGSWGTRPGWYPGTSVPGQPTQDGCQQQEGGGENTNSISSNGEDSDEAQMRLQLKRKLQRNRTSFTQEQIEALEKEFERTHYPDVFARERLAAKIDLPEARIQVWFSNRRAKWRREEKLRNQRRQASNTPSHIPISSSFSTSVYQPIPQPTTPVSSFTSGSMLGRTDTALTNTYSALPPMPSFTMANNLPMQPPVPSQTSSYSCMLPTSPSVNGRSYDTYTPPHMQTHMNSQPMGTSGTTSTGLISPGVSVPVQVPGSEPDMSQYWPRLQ
Sequence of Steroid hormone receptor ERR1 (Homo sapiens) (P11474 whole entry, looked up, the tested form may be a part): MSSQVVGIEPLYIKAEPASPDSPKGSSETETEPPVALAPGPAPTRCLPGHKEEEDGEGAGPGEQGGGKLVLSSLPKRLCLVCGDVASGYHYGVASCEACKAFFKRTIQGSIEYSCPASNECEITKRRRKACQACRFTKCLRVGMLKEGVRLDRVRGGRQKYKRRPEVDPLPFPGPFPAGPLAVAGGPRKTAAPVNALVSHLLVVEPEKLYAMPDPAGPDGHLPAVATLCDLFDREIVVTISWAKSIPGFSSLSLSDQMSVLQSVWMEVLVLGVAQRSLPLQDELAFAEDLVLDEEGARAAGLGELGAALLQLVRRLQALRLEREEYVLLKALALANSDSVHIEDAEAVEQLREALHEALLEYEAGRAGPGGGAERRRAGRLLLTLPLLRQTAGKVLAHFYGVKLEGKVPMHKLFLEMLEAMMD

C=CC(C)(O)CC/C=C(\C)CC (stereo not given)
inactive: [2] | [3] | [4] | [5] | [6] | [7] | [8] | [9] | [10] | [11] | [13] | [14]
active: [1] 4.25 µM | [12] 30.3 µM

C[N+](C)(C)CCCNS(=O)(=O)C(F)(F)C(F)(F)C(F)(F)C(F)(F)C(F)(F)C(F)(F)C(F)(F)C(F)(F)F
inactive: [4] | [5] | [6] | [7] | [8] | [9] | [10] | [15] | [13] | [14] | [16]
active: [1] 41.7 µM | [11] 60.6 µM

CC1(C)C(=O)N(CO)C(=O)N1CO
active: [1] 27.8 µM
inactive: [2] | [3] | [4] | [5] | [6] | [7] | [8] | [9] | [10] | [11] | [15] | [13] | [16]

O=C(O)c1cc(O)c2ccccc2c1O
inactive: [2] | [3] | [4] | [5] | [6] | [7] | [12] | [17] | [13]
active: [1] 0.944 µM | [8] 60.2 µM | [10] 51.6 µM | [11] 33.4 µM

Nc1ccc(C(=O)OCCCOC(=O)c2ccc(N)cc2)cc1
inactive: [18] | [4] | [5] | [6] | [7] | [10] | [11] | [12] | [13] | [16]
active: [1] 27.5 µM | [8] 63.7 µM | [15] 48.8 µM

CC(=O)/C=C/C1C(C)=CCCC1(C)C (stereo not given)
inactive: [3] | [4] | [5] | [6] | [7] | [8] | [9] | [10] | [11] | [13] | [14]
active: [15] 13.3 µM | [12] 24.2 µM

From PubChem BioAssay (EPA / NIEHS)
